Hit rate of the full screen: of about 400,000 compounds, about 2,100 (0.53%) were called active. Inconclusive results (about 14%) are left out. How the calls were made is not given here. For the sample, actives were picked, then their nearest neighbours and some compounds at random.
What follows are compounds tested against Ataxin-2 (Homo sapiens) (UniProt Q99700) (assay: qHTS for Inhibitors of ATXN expression.).
Chain of Ataxin-2 (Homo sapiens) (Q99700 whole entry): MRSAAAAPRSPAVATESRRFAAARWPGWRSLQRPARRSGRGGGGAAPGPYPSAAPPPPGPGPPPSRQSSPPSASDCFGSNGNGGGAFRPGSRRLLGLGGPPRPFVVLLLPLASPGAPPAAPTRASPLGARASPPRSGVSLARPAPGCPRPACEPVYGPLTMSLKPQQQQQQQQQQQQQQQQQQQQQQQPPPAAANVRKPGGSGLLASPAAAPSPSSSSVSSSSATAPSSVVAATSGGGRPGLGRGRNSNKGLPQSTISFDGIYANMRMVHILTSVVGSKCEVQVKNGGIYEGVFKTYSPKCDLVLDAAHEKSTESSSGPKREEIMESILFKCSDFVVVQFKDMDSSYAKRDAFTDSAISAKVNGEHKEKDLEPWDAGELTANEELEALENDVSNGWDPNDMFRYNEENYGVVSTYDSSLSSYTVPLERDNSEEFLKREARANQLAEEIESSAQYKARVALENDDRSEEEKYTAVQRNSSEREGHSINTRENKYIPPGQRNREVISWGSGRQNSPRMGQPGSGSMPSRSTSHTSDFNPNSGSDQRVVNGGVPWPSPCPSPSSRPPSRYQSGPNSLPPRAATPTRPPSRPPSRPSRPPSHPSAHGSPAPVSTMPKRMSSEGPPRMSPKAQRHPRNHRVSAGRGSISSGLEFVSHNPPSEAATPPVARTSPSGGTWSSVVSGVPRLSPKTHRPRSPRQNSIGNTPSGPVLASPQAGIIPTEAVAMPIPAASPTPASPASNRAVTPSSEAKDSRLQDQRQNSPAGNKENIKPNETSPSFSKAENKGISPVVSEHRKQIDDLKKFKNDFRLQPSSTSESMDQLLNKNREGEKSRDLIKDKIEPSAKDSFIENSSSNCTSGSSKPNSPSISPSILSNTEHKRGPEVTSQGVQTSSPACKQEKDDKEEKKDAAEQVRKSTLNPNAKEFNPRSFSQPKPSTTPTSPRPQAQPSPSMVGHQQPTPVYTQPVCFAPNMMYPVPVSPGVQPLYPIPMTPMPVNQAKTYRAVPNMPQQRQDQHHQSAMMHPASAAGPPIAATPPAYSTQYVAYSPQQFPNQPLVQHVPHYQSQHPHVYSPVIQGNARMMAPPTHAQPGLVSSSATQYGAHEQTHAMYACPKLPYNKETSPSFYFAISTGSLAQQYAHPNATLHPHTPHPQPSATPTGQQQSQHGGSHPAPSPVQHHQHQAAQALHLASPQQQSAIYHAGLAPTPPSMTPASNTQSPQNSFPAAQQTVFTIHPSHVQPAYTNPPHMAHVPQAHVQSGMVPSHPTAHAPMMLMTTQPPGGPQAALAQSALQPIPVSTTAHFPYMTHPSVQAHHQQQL
Format: functional
In the case of `CC[C@H](CO)Oc1cc(NCc2ccc(Cl)c(Cl)c2)c2ncn(C(C)C)c2c1`, the Potency is reported as 35.5 µM (active).
For `Cc1c(C)n(Cc2ccccc2)c2ccc(C(=O)O)cc12`, the Potency was “inactive”.
For `CCOC(=O)c1c(C)[nH]c(C(=O)COC(=O)CCNS(=O)(=O)c2ccc(NC(C)=O)cc2)c1C`, the Potency was “inactive”.
In the case of `COc1cccc2c1C(=O)c1c(O)c3c(c(O)c1C2=O)C[C@@](O)(C(=O)CO)C[C@@H]3O[C@H]1C[C@H](N)[C@@H](O)[C@H](C)O1`, the Potency is reported as 8.91 µM (active).
`COc1ccc(-c2cc(C(=O)NN)[nH]n2)cc1OC` was tested, and the Potency was “inactive”.
In the case of `COc1ccc(CC(=O)Nc2cc(C)ccn2)cc1OC`, the Potency is reported as “inactive”.
For `Cc1ccccc1CSc1nnc(-c2cnccn2)n1C`, the Potency was “inactive”.
`CCCN(CCC)C(=O)CSc1c2c(nc3ccc(Cl)cc13)CCCC2` was tested, and the Potency was 39.8 µM (active).
`CCOC(=O)c1ccc(N2CCOCC2)c(NC(=O)c2ccc3c(c2)OCO3)c1` was tested, and the Potency was “inactive”.
With `COC(=O)c1ccc(N/C=C\C(=O)c2ccc3c(c2)OCO3)cc1` the Potency was “inactive”.
With `COc1ccccc1N1N=C(c2cccs2)CC1c1ccccc1` (centres undefined) the Potency was “inactive”.
`Cc1ccc(Oc2ncnc(N)c2[N+](=O)[O-])cc1` was tested, and the Potency was “inactive”.
For `Cc1cccc(-c2nnc(SCc3cc(=O)c4c(C)cc(C)cc4[nH]3)[nH]2)c1`, the Potency was 39.8 µM (active).
`CCc1nnc(NC(=O)c2ccc(Br)o2)s1` was tested, and the Potency was “inactive”.
With `COc1ccc(CCNc2ncnc3c2oc2ccccc23)cc1OC` the Potency was 31.6 µM (active).
In the case of `CCOc1ccc(C2C(C#N)=C(N)Oc3cc(O)ccc32)cc1OCC` (centres undefined), the Potency is reported as “inactive”.
`Cc1ccc(S(=O)(=O)NN2C(=O)c3ccccc3NC2c2ccccc2)cc1` (centres undefined) was tested, and the Potency was 35.5 µM (active).
In the case of `Cc1ccc(-c2cc(C(F)(F)F)n3ncc(C(=O)N4CCCCC4c4cccnc4)c3n2)cc1` (centres undefined), the Potency is reported as “inactive”.
In the case of `CC1=CC2=NC(=O)/C(=C\c3cc(C)n(-c4ccccc4)c3C)C(=N)N2O1`, the Potency is reported as “inactive”.
`COc1ccc(C(=O)/C=C/C(=O)N(CC(=O)NC2CCCCC2)Cc2ccccc2OC)c(O)c1` was tested, and the Potency was 26.7 µM (active).
For `CCC(=O)NCCCNc1nc2c(C)cccc2cc1C#N`, the Potency was “inactive”.
For `COc1ccc(Nc2cc(C)c3cc(NC(=O)c4cc(OC)cc(OC)c4)ccc3n2)cc1`, the Potency was “inactive”.
In the case of `CC1(C)CC(N/C=C2/C(=O)N(Cc3ccc4c(c3)OCO4)C(=O)c3ccccc32)CC(C)(C)N1`, the Potency is reported as 21.2 µM (active).
For `CC(=O)N1CCC(=NNc2ncc(C(F)(F)F)cc2Cl)CC1`, the Potency was “inactive”.
For `CC(=O)Nc1ccc(NC2=C(Cl)C(=O)c3ccccc3C2=O)cc1`, the Potency was 28.2 µM (active).
`O=C1NCCCC1C(=O)N/N=C/c1ccc(Cl)cc1` (centres undefined) was tested, and the Potency was “inactive”.
With `Cc1c(C#N)c(NC(=O)CCl)n(Cc2cccs2)c1C` the Potency was 11.2 µM (active).
For `O=C(CCC(=O)N1CCOc2ccc(Cl)cc21)NCCCN1CCC(Cc2ccccc2)CC1`, the Potency was 26.7 µM (active).
For `C=CCN1C(=O)/C(=C2\C(=O)Nc3ccccc32)S/C1=N/c1ccc(O)cc1`, the Potency was 31.6 µM (active).
With `COC(=O)c1cnc(SCc2ccc(Cl)cc2)n1C` the Potency was “inactive”.
`Cc1ccc(CSc2nc3ccccc3c(=O)n2C)cc1` was tested, and the Potency was “inactive”.
For `CCc1ccc([C@@H]2CC=C(C(=O)O)[C@H](c3ccc(C(C)(C)C)cc3)N2S(=O)(=O)c2ccc(C)cc2)cc1`, the Potency was 35.5 µM (active).
For `Cn1ccnc1C(=O)C1CCCN(Cc2c[nH]nc2-c2ccc(-c3ccccc3)cc2)C1` (centres undefined), the Potency was “inactive”.
In the case of `COc1cc2nc(NC(=O)c3ccc(S(=O)(=O)N4CCCC4)cc3)sc2cc1OC`, the Potency is reported as “inactive”.
`COc1cc(C(Nc2ccccn2)c2ccc3ccc(C)nc3c2O)cc(OC)c1O` (centres undefined) was tested, and the Potency was 39.8 µM (active).
`CN(C)Cc1c(O)ccc2c3c(c(=O)oc12)CCCCC3` was tested, and the Potency was “inactive”.
`Nc1c(C(=O)NCCN2CCOCC2)c2nc3ccccc3nc2n1CCc1ccccc1F` was tested, and the Potency was “inactive”.
With `Cn1cc(/C=N\O)nc2c(=O)n(-c3ccccc3)c(=O)nc1-2` the Potency was “inactive”.
For `CN(Cc1cn(C)nc1-c1ccc(Oc2ccccc2)cc1)Cc1cnc2ccccn12`, the Potency was 35.5 µM (active).
In the case of `COc1ccc(C2C3=C(O)CC(C)(C)CC3=Nc3c2c(=O)n(C)c(=O)n3C)cc1OC` (centres undefined), the Potency is reported as “inactive”.
For `COc1ccc(C(=O)CC(SCC(NC(C)=O)C(=O)O)c2ccc(Cl)cc2)cc1OC` (centres undefined), the Potency was 31.6 µM (active).
With `CC(=O)n1cc(C(C[N+](=O)[O-])SCCN)c2ccccc21` (centres undefined) the Potency was 22.4 µM (active).
For `Cc1cc2nc(/C=C/c3nc4cc(C)c(C)cc4[nH]3)[nH]c2cc1C`, the Potency was “inactive”.
With `COc1ccc(C(=O)COC(=O)c2sc(C)nc2C)cc1OC` the Potency was “inactive”.
For `CCOc1ccc(CCN2C(=O)C(=O)N([C@@H](CC(C)C)CN3CCC[C@@H]3CN3C(=O)C(=O)NC[C@@H]3Cc3ccccc3)C[C@@H]2CC(C)C)cc1`, the Potency was 39.8 µM (active).
`COc1c2c(c(OC)c3c1c(=O)c1ccccc1n3C)OCO2` was tested, and the Potency was “inactive”.
With `COc1ccc(-c2cc(C(=O)OCC(=O)Nc3cc(C)on3)c3ccccc3n2)cc1OC` the Potency was “inactive”.
`Clc1cccc(Cc2c(-c3ccco3)nc3ccc(Cl)cn23)c1` was tested, and the Potency was 28.2 µM (active).
For `COc1cc(C2NC(=O)NC(c3ccccc3)=C2C(C)=O)cc([N+](=O)[O-])c1O` (centres undefined), the Potency was “inactive”.

Reference: ChEMBL document CHEMBL1201862, “PubChem BioAssay data set” (2004)
